Data as given in PubChem BioAssay (NCI).
This is part of a sample that, as a whole, favours compounds with a hit. Of some 79,000 tested, about 15% had one in any assay. A number with no mark means an inactive call. Activity calls are given as the source filed them. Cut-off read from the data, not from the text of the source: active = growth inhibition above about 70%; inactive = the rest.

What was measured:
[1] = NCI Yeast Anticancer Drug Screen. Data for the rad50 strain (AID 155);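 note: 0% = growth of vehicle-only cultures of the same strain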; conditions: S. cerevisiae rad50 strain growth inhibition; at 50.0 µM; active compounds read high
In short: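 Growth of the mutant yeast was measured after compound exposure and referenced to vehicle-treated cultures.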

[2] = NCI Yeast Anticancer Drug Screen. Data for the mec2-1 strain (AID 157); conditions: S. cerevisiae mec2-1 strain, at 50.0 µM, active compounds read high
In short: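 mec2-1 yeast strain, carrying an alteration in DNA damage repair or cell cycle control, was exposed to compounds; growth inhibition was measured relative to vehicle-treated controls.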

[3] = NCI Yeast Anticancer Drug Screen. Data for the sgs1 mgt1 strain (AID 161);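 note: 0% = growth of cultures given vehicle only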; conditions: S. cerevisiae sgs1 mgt1 strain, at 50.0 µM, active compounds read high
In short: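 Yeast cells carrying a defined DNA-repair defect were exposed to test compounds. Growth inhibition was measured relative to vehicle-treated controls.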

[4] = NCI Yeast Anticancer Drug Screen. Data for the cln2 rad14 strain (AID 165);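 note: 0% = growth equal to vehicle treated cultures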; conditions: S. cerevisiae cln2 rad14 strain, at 50.0 µM, active compounds read high
In short: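 Yeast carrying cln2 and rad14 alterations (cell cycle control and DNA damage repair) were exposed to compounds. Growth inhibition was measured against vehicle-treated controls.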

[5] = NCI Yeast Anticancer Drug Screen. Data for the bub3 strain (AID 167); conditions: S. cerevisiae bub3 mutant strain, at 50.0 µM, active compounds read high
In short: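 Whole-cell yeast assay. The mutant strain was incubated with compounds, and growth inhibition was determined by comparison with vehicle-treated cells.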

[6] = NCI Yeast Anticancer Drug Screen. Data for the mlh1 rad18 strain (AID 175); conditions: S. cerevisiae mlh1 rad18 strain growth inhibition; at 50.0 µM; active compounds read high
In short: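 Growth inhibition of the yeast strain was measured after compound exposure and expressed relative to vehicle-treated controls. The strain carries defined defects in DNA damage repair.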

Compound | growth inhibition [1] | growth inhibition [2] | growth inhibition [3] | growth inhibition [4] | growth inhibition [5] | growth inhibition [6]
CCCCCCCCCCCCN(CC(O)C(O)C(OC1OC(CO)C(O)C(O)C1O)C(O)CO)C(=O)CCCCCCCCCCC (stereo not given) | -2.7% | -19.2% | 17.7% | 0.4% | 4.3% | -50.5%
CC(C)/C=N\n1c(N)c(C#N)c(C#N)c1C(C)C | -4.9% | -5.2% | -37% | 5.95% | -52.8% | -33.6%
N#CC(c1ccccc1)N(CCc1ccccc1)C(=O)c1ccccc1 (stereo not given) | -3.7% | 1.7% | -23.4% | -18.7% | -27.8% | -48.2%
COc1ccc(C(=O)/C=C/c2ccncc2)cc1OC | 41.8% | 38.4% | 51.5% | 5.55% | 32.5% | 36.9%
CC1(C)CC(N(CCO)CCO)CC(C)(C)N1O | 4.05% | -2.8% | 11.4% | -1.95% | -7.2% | 5.35%
C=CCOC(=O)CCCCC(=O)OCC=C | 3.1% | 4.15% | 3.65% | 6.1% | 19.9% | 0.1%
O=C(O)C#Cc1cccc(Cl)c1 | -20.4% | -24.3% | -14.1% | -9.9% | -16.5% | -12.8%
CCCCN(CCCC)CC(O)c1cc(-c2ccc(Cl)cc2)nc2cc(OC)c(OC)cc12 (stereo not given) | 99% (active) | 99.6% (active) | 99.7% (active) | 98.8% (active) | 51.8% | 69.9%
CCc1cc(Cl)c(O)c(Cl)c1 | 4.2% | 18.2% | 6.2% | -0.15% | 17.5% | 19%
C=CCOC(=O)c1c(Cl)c(Cl)c(Cl)c(Cl)c1C(=O)O | 18.4% | 7.85% | 29.1% | 25.9% | 14.1% | 23.9%
CCCCCCCCCCCCCCCCCCNC(=O)Nc1ccccc1 | 3.1% | 7.05% | -2.75% | -7.65% | -4.05% | 15.3%
CC12CCC(=O)[C@@]1(C)CCCC2=O (stereo not given in full) | -13% | 5% | -23.1% | 6.8% | -6.9% | 5.05%
COC(=O)c1nc(N)nc(C(=O)OC)c1C(=O)c1ccc([N+](=O)[O-])cc1 | -20.9% | -23.6% | -37% | -22% | -44.8% | -41%
CN1CCN(CCCBr)CC1 | -8.85% | -5.3% | -24.9% | -31.8% | -31.9% | -4.3%
Cc1ccccc1NCc1ccccc1[N+](=O)[O-] | 23.9% | 11.1% | 14.8% | -28.6% | -14.6% | 18.9%
O=[N+]([O-])c1cc(O)ccc1O | 5.4% | 5.45% | 0% | -10.7% | -1% | 12%
CCCCCCCCCCCCCCCCCC(=O)N/N=C/c1ccc(Cl)cc1 | -6.2% | -8.95% | -11.6% | -15.4% | -2.85% | -25.1%
Cc1ccc(CNC(=O)C2CCCCC2C(=O)O)cc1 (stereo not given) | 6.65% | 21.7% | 6.95% | 10.4% | 27.9% | -16.1%
CC(=Nc1ccccc1)NO | 1.9% | 14% | 3.7% | 3.5% | -8.1% | 2.1%
CC(=O)Nc1[nH]ncc1C#N | 3.05% | -8% | -0.2% | -12.4% | 13.3% | 18%

Compound | growth inhibition [1] | growth inhibition [2] | growth inhibition [3] | growth inhibition [4] | growth inhibition [5] | growth inhibition [6]
Oc1c(/N=N/C(=S)NCCCN2CCN(CCCNC(=S)/N=N/c3[nH]c4ccccc4c3O)CC2)[nH]c2ccccc12 | 22.8% | 6.45% | 20.6% | -2.7% | -17.8% | 14.9%
Cn1cc(C2(C)CC(C)(C)c3c2n(C)c2ccccc32)c2ccccc21 (stereo not given) | 0.3% | -16.1% | -12.2% | 7.15% | -17.9% | 2.95%
NC(=O)/C(=C\c1ccncc1)c1cccc2ccccc12 | -0.55% | -5.1% | -41.1% | -3.35% | -44% | -7.05%
Cc1c2ccccc2nc(CS(=O)c2ccccc2)[n+]1[O-] (stereo not given) | -8.8% | 21.9% | 20.1% | -36.4% | 16.8% | 20.2%
Oc1ccc(-c2cc(-c3cc(-c4ccc(O)cc4)no3)on2)cc1 | -1.95% | -3.5% | -10.8% | -11.7% | -32.3% | -7.1%
CC1=NN(C(=O)c2ccccc2O)C(=O)/C1=C/c1cccc([N+](=O)[O-])c1 | 47.8% | 26.9% | 37.1% | 28.1% | 61.1% | 33.8%
CO[C@@H]1O[C@H](C(=O)c2ccccc2)[C@H]2OC(C)(C)O[C@@H]12 | -5% | -10.7% | 28.3% | 8.7% | 19.1% | 16.3%
NC(CCC(=O)NC1(C(=O)O)C2CC3CC(C2)CC1C3)C(=O)O (stereo not given) | 6% | -0.1% | -5% | -18% | -4.4% | 4.85%
Cc1cc(C)c(C(=O)OCCN(C)C)c(C)c1 | 10.8% | 2% | 9.9% | -5.25% | 0.5% | -0.6%
CC(C)(C)CC(C)(C)[N+](=O)[O-] | -1.15% | -14.6% | 2.75% | 6.85% | -3.25% | 18.4%
CCOC(=O)COc1cc2c(cc1C(C)c1cc(OC)c(OC)c(OC)c1)OCO2 (stereo not given) | 34.6% | 2.2% | 10.3% | 18.1% | 34% | 10.9%
O=Cc1cc2c(cc1Br)OCO2 | 39.7% | 16.1% | 22.3% | 10.2% | -25.6% | 8.3%
Nc1nc2c(c(-c3cccc(Cl)c3)n1)COC/C2=C\c1cccc(Cl)c1 | 26.3% | 20.8% | 25.2% | 20.2% | 25.4% | 24%
CC1CC([NH-])C([NH-])C(C)(C)C1.[Cl][Pt+2][Cl] (stereo not given) | -4.35% | -4.25% | -9.95% | -12.2% | -10.8% | -49.2%
CCOc1ccc(-n2c(O)c(N=Nc3ccccc3OC)c(=O)n(-c3ccc(OC)cc3)c2=S)cc1 | 18.4% | -7.9% | -10.3% | -10.4% | -4.8% | 7.05%
Cc1cccc2c1CCC21OC(=O)c2c1ccc1ccccc21 (stereo not given) | 10.9% | 2.7% | 6.3% | 17.1% | 15.2% | 15.1%
COc1ccc(Cc2ccc(OC)cc2)cc1 | -34.2% | -5.3% | 8.15% | -9.15% | 5.15% | -15%
COc1ccc(NC(=O)CN)cc1 | 1.3% | -9.9% | 0.2% | -2.55% | 7.6% | 0.7%
CC/C=C\C/C=C\C/C=C\CCCCCCCC(=O)OC(COC(=O)CCCCCCCCCCCCCCCCC)COC1OC(CO)C(O)C(O)C1O (stereo not given) | 38.4% | 8.55% | 31.8% | -3.4% | 32.2% | 33.4%
O=c1sc2ncccc2n1-c1ccc([N+](=O)[O-])cn1 | -3.4% | 10.4% | 3.15% | -18.4% | 11.9% | -6.55%
